RORg inh: ROR gamma (mouse) transcription inhibition; P51450; Drosophila S2 Gal4-RORgamma UAS-luciferase reporter, 20 h; Potency, µM (top dose mostly 53.6 µM), without a hit: at the top dose activity change, negative = inhibition, actives largely listed as inhibitors; actives 5.4% (n = 310,000); AID 2551; further: on the % scale 0 is the no-effect control and ±100 the full control effect; nearly all actives have a fitted effect of over 60% in size
Target sequence (P51450 whole entry, looked up, the tested form may be a part): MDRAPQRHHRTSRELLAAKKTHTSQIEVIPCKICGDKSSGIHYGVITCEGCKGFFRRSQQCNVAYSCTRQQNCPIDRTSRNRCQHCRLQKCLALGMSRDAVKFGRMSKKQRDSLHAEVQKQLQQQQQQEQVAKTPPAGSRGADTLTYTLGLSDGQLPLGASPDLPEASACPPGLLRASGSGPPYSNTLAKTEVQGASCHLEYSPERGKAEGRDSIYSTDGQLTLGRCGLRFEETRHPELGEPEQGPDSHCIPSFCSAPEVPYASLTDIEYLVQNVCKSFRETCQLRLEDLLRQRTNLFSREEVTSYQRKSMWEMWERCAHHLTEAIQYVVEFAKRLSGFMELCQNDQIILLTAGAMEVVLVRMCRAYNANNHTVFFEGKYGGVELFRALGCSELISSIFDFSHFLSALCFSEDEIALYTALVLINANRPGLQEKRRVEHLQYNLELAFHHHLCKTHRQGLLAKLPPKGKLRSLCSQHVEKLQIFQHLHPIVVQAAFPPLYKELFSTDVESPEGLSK
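Stably transfected Drosophila Schneider cells are the test system, with ROR gamma fused to Gal4 and luciferase under UAS control; luminescence is read after 20 hr of 700 uM copper sulfate induction at ambient temperature.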
Gal4-VP16 FLuc: inhibits Gal4-VP16 luciferase reporter, ROR gamma counter-screen. AID 2546. Potency, µM (doses to about 53.6 µM), for the others: top-dose activity, negative = inhibition, most hits filed as inhibitors. actives 3.5% (n = 310,000). Drosophila S2 Gal4-VP16 UAS-luciferase, luminescence, 20 h;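 further: Gal4-VP16 expression switched on by copper sulfate through the metallothionein promoter; on the % scale 0 is the no-effect control and ±100 the full control effect; nearly all actives have a fitted effect of over 50% in size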
ELG1 repair inh: blocks ELG1-dependent DNA repair in HEK293T cells. AID 504467. actives 2.3% (n = 330,000). HEK293T ELG1-luciferase reporter, luminescence, 16 h; DNA damage induced by 5-fluorouridine. Potency, µM (top dose mostly 46.1 µM), without a hit: top-dose activity change, negative = inhibition, usual class: inhibitors; further: on the % scale 0 is the no-effect control and ±100 the full control effect; nearly all actives have a fitted effect of over 55% in size
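DMSO vehicle served as the neutral condition. Each well held 2,000 cells given 5-fluorouridine plus compound; after 16 hr at 37 °C/5% CO2, ONE-Glo was added and luciferase measured 30 min later.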
MCF10A rerep: inducers of DNA re-replication in MCF 10A breast cells; MCF 10A DNA re-replication, Hoechst nuclear intensity, 48 h; Potency, µM (titrated, usually from 46.1 µM), for inactives: at the top dose activity, positive = re-replication, usual class: activators; actives 2.9% (n = 350,000); AID 624296; further: % of control where 0% means no effect; nearly all actives have a fitted effect of over 50% in size
SW480 rereplic: DNA re-replication induction in SW480 cells. SW480 DNA re-replication, Hoechst DNA content imaging, 48 h. Potency, µM (series often up to 46.1 µM), inactives show at the top dose re-replication activation, actives largely listed as activators. actives 1.8% (n = 340,000); further: % of control where 0% means no effect; nearly all actives have a fitted effect of over 55% in size
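Image-based DNA-content assay: after two days of treatment, nuclei were labelled with the DNA dye Hoechst and imaged, and hits were compounds raising the count of nuclei showing high fluorescence intensity.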
The depositor's hits bear a star; [ ] = dose if it differs, or a comment. Sampled rows, rich in hits. Any-hit rate of the full collection: about 10%. The call rests on the fitted dose curve; in most records, active means well fitted curve in the direction sought with a large enough effect; inconclusive means small, poorly fitted or top-dose-only effect, or another doubt; inactive means no such curve, though single readings can be large; an effect the other way counts as inactive or inconclusive. Potency means the concentration at half of the fitted maximal effect.

Screening Cc1ccc(-n2nnnc2SCn2nnc3ccccc3c2=O)c(C)c1 returned RORg inh inconclusive, Gal4-VP16 FLuc 7.08µM*, MCF10A rerep 4.1% and SW480 rereplic -1.4%.
For COc1ccc2c(c1)C(=O)[C@H](OC(=O)Nc1ccc(OC(F)F)cc1)[C@@H](c1ccc(OC)c(Br)c1)O2 the results were RORg inh 1.4% and Gal4-VP16 FLuc -5.0%.
Screening CC1CC1C(=O)Nc1nc(-c2ccccc2)cs1 (configuration not stated) returned RORg inh 22.7%, Gal4-VP16 FLuc -0.4%, ELG1 repair inh inconclusive, MCF10A rerep 7.4% and SW480 rereplic 0.0%.
`COc1cccc(CNC(=O)c2ccc(C3SCCS3)cc2)c1` gave RORg inh 25.1%, Gal4-VP16 FLuc 24.7%, ELG1 repair inh inconclusive, MCF10A rerep 10.6% and SW480 rereplic inconclusive.
For CN(CCc1cn[nH]c1)Cc1nc(C(c2ccccc2)c2ccccc2)no1 the results were RORg inh 10µM*, Gal4-VP16 FLuc inconclusive, ELG1 repair inh 9.6%, MCF10A rerep 13.0% and SW480 rereplic -3.3%.
`Cc1ccc(NS(=O)(=O)c2ccc(C(=O)N3CCN(c4ccccn4)CC3)cc2)cc1` gave RORg inh -37.0%, Gal4-VP16 FLuc inconclusive, ELG1 repair inh 14.6µM*, MCF10A rerep inconclusive and SW480 rereplic 18.6%.
O=C(Nc1nc(=O)c2ccccc2s1)c1ccc(Cl)cc1 was read as RORg inh 3.16µM*, Gal4-VP16 FLuc 26.3%[0.365 µM], ELG1 repair inh inconclusive, MCF10A rerep -1.7% and SW480 rereplic 4.8%.
CCC(=O)NC(=S)Nc1ccc(S(=O)(=O)NC2CCCCC2)cc1 was read as RORg inh -24.5%, Gal4-VP16 FLuc -2.6%, ELG1 repair inh 5.0%, MCF10A rerep 1.9% and SW480 rereplic -1.8%.
Screening O=c1cnn(Cc2ccc(Cl)c(Cl)c2)c2ccccc12 returned RORg inh 19.6%, Gal4-VP16 FLuc -14.7%, ELG1 repair inh -19.6%, MCF10A rerep 8.3% and SW480 rereplic -14.1%.
Screening O=C(CSc1nc(-c2ccco2)cc(C(F)(F)F)n1)Nc1ccc(C(=O)N2CCCCC2)cc1 returned RORg inh inconclusive, Gal4-VP16 FLuc 4.47µM*, ELG1 repair inh 4.61µM*, MCF10A rerep 6.9% and SW480 rereplic -10.7%.
`Cc1c(Cl)cccc1NC(=S)NCCC(C)C` gave RORg inh 4.47µM*, Gal4-VP16 FLuc 6.31µM*, ELG1 repair inh 3.8%, MCF10A rerep 7.6% and SW480 rereplic inconclusive.
Screening COc1ccccc1-c1ccc(=O)n(CC(=O)NC2CCc3ccccc32)n1 (configuration not stated) returned RORg inh 3.55µM*, Gal4-VP16 FLuc inconclusive, ELG1 repair inh inconclusive, MCF10A rerep 0.8% and SW480 rereplic -7.8%.
For COc1ccc(NCc2nc3ccccc3n2CCOc2ccc(C)cc2)cc1 the results were RORg inh 20µM*, Gal4-VP16 FLuc inconclusive, ELG1 repair inh inconclusive, MCF10A rerep 20.6µM* and SW480 rereplic 4.4%.
Screening Cc1cc(Cl)ccc1OCC(=O)N1C(C)CCCC1C (configuration not stated) returned RORg inh -34.5%, Gal4-VP16 FLuc inconclusive, ELG1 repair inh 21.6%, MCF10A rerep 16.5% and SW480 rereplic 2.7%.
Cc1nc2ccccc2n1CSc1ccccc1 was read as RORg inh 14.1µM*, Gal4-VP16 FLuc -29.3%, ELG1 repair inh -2.4%, MCF10A rerep 13.0% and SW480 rereplic 10.6%.
For CN(C)S(=O)(=O)n1cc(/C=C(\NC(=O)c2ccccc2)C(=O)NCCCn2ccnc2)c2ccccc21 the results were RORg inh -1.5%, Gal4-VP16 FLuc -6.6%, ELG1 repair inh -0.7%, MCF10A rerep 4.5% and SW480 rereplic inconclusive.
Screening FC(F)(F)c1nc2ccccc2n2c(-c3ccc(Cl)cc3)nnc12 returned RORg inh 26.9%, Gal4-VP16 FLuc -10.6%, ELG1 repair inh inconclusive, MCF10A rerep 13µM* and SW480 rereplic 26.4%.
For COc1cccc(/C=N/n2nnnc2N)c1O the results were RORg inh 0.9%, Gal4-VP16 FLuc -11.6%, ELG1 repair inh inconclusive, MCF10A rerep -9.7% and SW480 rereplic -4.1%.
For CCCCC(CC)COC(=O)c1ccccc1O (configuration not stated) the results were RORg inh -20.9%, Gal4-VP16 FLuc -8.8%, MCF10A rerep 2.0% and SW480 rereplic 1.8%.
Screening CN(Cc1ccc(Cl)cc1)C(=O)c1ccccc1SCC(=O)N1CCCC1 returned ELG1 repair inh -1.9%, MCF10A rerep 13.8% and SW480 rereplic -3.2%.
For COc1cc2c(cc1OC)CN(CCC(=O)c1ccc(Br)cc1)CC2 the results were RORg inh 11.2µM*, Gal4-VP16 FLuc inconclusive, ELG1 repair inh -16.6%, MCF10A rerep -15.1% and SW480 rereplic -2.8%.
For COCCSc1nnc(NC(=O)Cc2ccc(OC)c(OC)c2)s1 the results were RORg inh -1.6%, Gal4-VP16 FLuc -1.4%, ELG1 repair inh inconclusive, MCF10A rerep 10.2% and SW480 rereplic 23.1µM*.
Screening O=C(COC(=O)/C=C/c1ccc([N+](=O)[O-])cc1)Nc1ccc2[nH]c(=O)[nH]c2c1 returned ELG1 repair inh 8.1%, MCF10A rerep -2.4% and SW480 rereplic -10.8%.
For CC1/C=C/C=C/C=C/C=C/C=C/C=C/C=C/C(OC2OC(C)C(O)C(N)C2O)CC2O[C@@](O)(CC(O)CC(O)C(O)CCC(O)CC(O)CC(=O)OC(C)[C@H](C)C1O)CC(O)C2C(=O)O (some centres not stated) the results were RORg inh -9.4% and Gal4-VP16 FLuc -0.9%.
For C=CCNC(=S)NN(c1ccccc1)c1ccccc1 the results were RORg inh 2µM*, Gal4-VP16 FLuc 6.31µM*, ELG1 repair inh -13.2%, MCF10A rerep -45.5% and SW480 rereplic inconclusive.
O=C(CCCCCNC(=O)c1ccccc1Br)N=Nc1c(O)[nH]c2ccccc12 was read as RORg inh 9.8%, Gal4-VP16 FLuc -3.6%, ELG1 repair inh 9.2µM*, MCF10A rerep -2.5% and SW480 rereplic -35.9%.
N#C/C(=C\c1cn(CC(=O)N2CCCC2)c2ccccc12)C(=O)NCc1ccc2c(c1)OCO2 was read as RORg inh 12.1%, Gal4-VP16 FLuc -10.0%, ELG1 repair inh 12.7%, MCF10A rerep inconclusive and SW480 rereplic -3.6%.
`CCOC(=O)C(c1ccccc1)C(Nc1ccc(F)cc1)c1ccccn1` (configuration not stated) gave RORg inh 17.4%, Gal4-VP16 FLuc 11.4%, ELG1 repair inh inconclusive, MCF10A rerep 0.6% and SW480 rereplic -14.5%.
C[C@@H]1CN([C@@H](C)CO)C(=O)c2cc(NC(=O)Nc3ccc4c(c3)OCO4)ccc2O[C@H]1CN(C)S(=O)(=O)c1ccc(F)cc1 was read as ELG1 repair inh 25.9µM*, MCF10A rerep -38.8% and SW480 rereplic inconclusive.
